Assay outcomes from PubChem BioAssay.
Sampled rows, rich in hits. Any-hit rate of the full collection: about 4.1%.
Shn3 3UTR inh: reduction of Shn3 3'UTR firefly luciferase signal, primary screen, Schnurri-3 inhibitor project, cell-based, Clone20 osteoblasts, set 2; Clone20 osteoblast Shn3 3'UTR firefly luciferase, 24 h; inhibition, % at 12.5 µM; 360,000 tested, 0.52% active;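 active = mean inhibition of at least 75% with every replicate also reaching 75%; inconclusive = mean inhibition at least 75% but some replicate below; inactive = mean inhibition below 75%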;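 also: 0% = median of neutral control wells and 100% = pilot-screen positive control compound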
MITF TRPM1 inh: inhibitors of MITF-dependent TRPM1 promoter reporter, primary screen, cell-based, SK-MEL-5, single point, luciferase; SK-MEL-5 TRPM1 promoter luciferase, 24 h; inhibition, % at 12.5 µM; 330,000 tested, 0.83% active; AID 488899, 2010;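 active = mean inhibition across replicates of 60% or more, whatever share of single replicates reaches that level; inconclusive = some that reach 60%, reason not given; inactive = mean inhibition across replicates below 60%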
TROY signal inh: inhibitors of TROY-driven NF-kB signaling, primary screen, Q293 LMP1-TROYcd cells, NF-kB luciferase, uHTS; Q293 LMP1-TROYcd NF-kB luciferase reporter, 4 h; AID 1347056, 2019; inhibition, % at 10 µM; 360,000 tested, 0.98% active;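 active = compounds whose plate-normalised and pattern-corrected inhibition of the luciferase reporter signal at the single screening dose is 50% or more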
TWEAK-Fn14 inh: inhibitors of TWEAK-Fn14 signaling, primary screen, luciferase reporter cells, uHTS; TWEAK-stimulated Fn14 reporter cells, luciferase luminescence, 8 h; inhibition, % at 10 µM; 360,000 tested, 2% active; AID 1159606, 2016; in the data active = inhibition above about 50%
Peg3 promoter: Peg3 promoter-driven luciferase inhibitors, primary screen, cell-based, HeLa, luciferase luminescence. HeLa PEG-Prom luciferase reporter, overnight. 360,000 tested, 1.7% active. AID 588405, 2011. inhibition, % at 20 µM;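 active = inhibition of at least 50% at 20 µM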
LMP1 NFkB inh: EBV LMP1-driven NF-kappaB luciferase reporter inhibitors, primary screen, cell-based, luminescence, single point; LMP1-induced NF-kappaB luciferase reporter cells; inhibition, % at 12.5 µM; 350,000 tested, 0.69% active; in the data active = inhibition above about 41%; inconclusive = no clear call, values can overlap the other calls;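 also: 0% = neutral control wells and 100% = reference inhibitor control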
The depositor's hits bear a star; ? = inconclusive; / = no result shown.

SMILES | Shn3 3UTR inh | MITF TRPM1 inh | TROY signal inh | TWEAK-Fn14 inh | Peg3 promoter | LMP1 NFkB inh
Cc1c(C(C)C)c(=O)n(-c2ccc(S(=O)(=O)NCc3ccccc3)cc2)n1C | 83* | 22 | 13 | 33 | 18 | 13
Nc1ncnc(SCc2c(F)cccc2Cl)n1 | 4 | 0 | 4 | 32 | -2 | -1
COc1ccc(C(C)=O)cc1COC(=O)c1cc(=O)c2ccccc2o1 | -4 | 6 | -17 | 14 | -1 | -1
COc1ccc(Nc2nc(OC)nc(OC)n2)cc1 | -16 | -21 | -3 | -6 | -14 | -13
COc1cc(-c2cc(C(=O)Nc3ccccc3N3CCOCC3)c3ccccc3n2)cc(OC)c1OC | 45 | 0 | 23 | 25 | 40 | 19
Cc1csc(CNc2ncnc3ccc(-c4ccoc4)cc23)c1 | -3 | -11 | 54* | 90* | -21 | 38
OCCNCc1cc(Br)ccc1OCc1ccc(Cl)cc1 | 27 | -24 | 12 | -13 | 0 | 8
CCOc1cc(/C=N/NC(=O)c2ccccc2-n2cccc2)ccc1O | 80 | -2 | 13 | 20 | 25 | 71*
Fc1ccc(-[n+]2nc(Nc3ccccc3)sc2-c2c3ccccc3cc3ccccc23)cc1 | 57 | 42 | 34 | 49 | 53* | 1
COc1ccccc1N(C)S(=O)(=O)c1ccc(C(=O)Nc2cccc(S(=O)(=O)N3CCOCC3)c2)cc1 | 57 | -7 | 33 | 49 | 50* | -1
CCOC(=O)C1CCN(C(=O)c2sc3ncn(CC(=O)N4CCCCC4)c(=O)c3c2C)CC1 | -4 | / | -3 | -16 | 15 | -8
Cc1occc1C(=O)NC(C)CCc1ccccc1 (stereo unspecified) | 6 | 9 | / | 52* | 4 | -4
CN(C)CCCN(C(=O)c1ccc(Cl)s1)c1nc2cc3c(cc2s1)OCO3 | -29 | 83* | -54 | -4 | -28 | -3
CNC[C@@H](Cc1ccccc1)NC[C@@H](CC1CCCCC1)NCCCc1ccccc1 | -2 | 98* | 37 | -64 | 99* | -41
O=C(CC1C[C@H](C(=O)N2CCCCC2)[C@@]2(CCc3ccccc3)c3[nH]c4ccccc4c3CCN2C1=O)NCc1cccc(C(F)(F)F)c1 (stereo partly specified) | 81 | 30 | 18 | 49 | -1 | 3
O=C(NCCCl)Nc1cc([N+](=O)[O-])ccc1Cl | 14 | -6 | 62* | -2 | 15 | 13
O=S(=O)(NCCC1CC1(Cl)Cl)c1ccc(Cl)cc1 (stereo unspecified) | 5 | -2 | -12 | 0 | 30 | 3
Cc1ccc(-c2csc(N3CCN(CCCn4c(-c5ccncc5)nc5ccccc54)CC3)n2)cc1 | 6 | 67* | 1 | -6 | 36 | 33
Cc1ccc(N2CC(C(=O)Nc3ccc4c(c3)OCCO4)CC2=O)cc1 (stereo unspecified) | -21 | 3 | 50 | 59* | 10 | -3
COc1ccccc1N(C(=O)c1ccco1)C(C(=O)NC1CCCC1)c1ccc(N2CCOCC2)cc1 (stereo unspecified) | -5 | 2 | 18 | 31 | 15 | 6
CC/C=C\[C@H](O)[C@H](O)C1=C(C)C(=O)[C@]2(O1)C(=O)N[C@@](OC)(C(=O)c1ccccc1)C2O (stereo partly specified) | 4 | -2 | 46 | 69* | 10 | 0
COc1ccc(/C=N/n2c(=O)[nH]c3c([nH]c4ccc(Br)cc43)c2=O)cc1CN1CCOCC1 | 10 | 16 | 6 | -11 | 10 | -10
O=C(CC1(O)C(=O)N(CCc2ccccc2)c2ccccc21)c1ccco1 (stereo unspecified) | -9 | 9 | / | 86* | -18 | 0
Cc1ccc2nc(-c3ccncc3)cc(C(=O)NCc3ccccc3F)c2c1 | -2 | 1 | -40 | -1 | 3 | -5
C#CCOCCOCCOCCNc1nc(N2CCOCC2)nc(N2CCN(C(=O)CCCCCCCCCCNC(=O)[C@@H]([C@H](C)CC)n3cc(CCCCCN)nn3)CC2)n1 | 2 | 19 | -2 | -39 | 53* | -3
SMILES | Shn3 3UTR inh | MITF TRPM1 inh | TROY signal inh | TWEAK-Fn14 inh | Peg3 promoter | LMP1 NFkB inh
COc1cc(C(=O)N/N=C/c2cccc(Oc3ccccc3)c2)ccc1O | 5 | -4 | -14 | -12 | -32 | 2
C=C(C)[C@@H]1CC[C@]2(C(=O)O)CC[C@]3(C)C(CCC4[C@@]5(C)CC[C@H](O)C(C)(C)C5CC[C@]43C)C12 (stereo partly specified) | 7 | / | -10 | -36 | 90* | -13
NC(Cc1ccc(Cl)cc1)c1csc(Nc2ccc(-c3ccccc3)nn2)n1 (stereo unspecified) | 9 | / | -5 | -9 | 99* | /
CCn1nc(C)c(CNCc2cn[nH]c2-c2cc3ccccc3o2)c1C | -4 | 0 | -16 | 0 | 0 | 9
O=C(NCc1ccccn1)c1c(-c2ccccc2)sc2ccccc12 | 12 | 7 | -11 | 12 | -5 | 3
CC(=O)NC(c1ccccc1)c1nc(-c2cnc3ccccc3c2)cs1 (stereo unspecified) | 8 | / | -13 | 1 | -85 | /
COC(=O)c1c(-c2ccc(S(C)(=O)=O)cc2)sc2ccc(OC)cc12 | -56 | -91 | -52 | -51 | -252 | -40
C=CCN(CC=C)C(=S)NC(=O)/C=C/c1ccccc1 | 7 | -1 | 1 | 11 | 2 | 0
COc1ccc(C(=O)/C(=C/c2cccs2)c2nc3ccccc3o2)cc1 | -29 | -4 | 52* | 51* | -201 | -12
CCCN1C/C(=C/c2ccc3c(c2)OCO3)C(=O)/C(=C/c2ccc3c(c2)OCO3)C1 | -10 | 84* | -9 | 19 | 107* | -59
CC(=O)c1cccc(NC(=O)C2CC(=O)N(c3ccc4c(c3)OCCO4)C2)c1 (stereo unspecified) | 4 | 3 | -2 | 4 | 3 | 39
COc1ccc(OC)c(C2=NS(=O)(=O)N(C)C(C(=O)N3CCC4(CC3)OCCO4)=C2)c1 | -4 | -4 | 12 | -27 | 9 | -2
Cc1cccc(C)c1NC(=O)CN(C)C(=O)CC1OC(=O)c2ccccc21 (stereo unspecified) | -16 | 1 | -1 | -12 | 5 | -9
Cn1ccc2c(-c3cccc4ccccc34)cc3c(c21)C1CCC3C1 (stereo unspecified) | -12 | / | 77* | 82* | 9 | /
Cc1ccn2cc(-c3ccc(O)c(O)c3)nc2c1 | 87* | 8 | -16 | 80* | -119 | 13
CN(C)CCNC(=O)c1cccc(-c2cnc3c(NC=O)cc(-c4ccccc4F)cn23)c1 | -7 | / | -10 | -24 | 96* | /
CC(CCC(=O)NN)C1CCC2C3CCC4CC(O)CCC4(C)C3CCC12C (stereo unspecified) | 23 | 9 | 24 | -17 | -19 | -1
COc1ccc(/C=C/C(=O)NC(=S)NNC(=O)c2cccnc2)cc1 | -5 | -3 | -10 | 15 | 12 | -8
Cc1cc(/C=C(\C#N)C(=O)N2CCOCC2)c(C)n1C1CCCC1 | -39 | 8 | 74* | 74* | -65 | 20
c1ccc(CNc2ccc(N3CCOCC3)cc2)cc1 | -25 | -40 | 65* | 32 | -136 | -1
CCc1cccc(NC(=O)C(NC(=O)C2CCCCC2)C(C)C)c1 (stereo unspecified) | -8 | 13 | -4 | -11 | 10 | 0
CCSc1nc(N2CCCCC2)c2c(c1C#N)CCCC2 | 11 | -21 | / | 94* | 23 | -3
